Experimental findings from PubChem BioAssay are described below.

“And” between values parts separate entries of the source, which are not always exact repeats. Equal values may be shown once. The source made the active and inactive calls.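 Rule for the calls, unless noted: active = thallium flux through the channel raised or lowered by more than 3 SD from vehicle-only wells, actives on both sides; inactive = the rest.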

Assay [1] can be described thus: Wnt pathway potentiators raising nuclear beta-catenin – imaging, WNT3A-conditioned medium, mouse C2C12, NPC library, primary screen (AID 1117326; in the data active = nuclear beta-catenin stimulation mostly above about 4.2%, no sharp cut-off; inactive = mostly below about 10%). To be noted: stronger effect = higher value.
A short description of assay [2]: stimulators of insulin release from INS-1E, primary screen, cell-based, 5 mM glucose, NPC library (AID 1117329;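 active = compound raises insulin release from rat beta cells at 5 mM glucose, no numeric limit stated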). To be noted: rat INS-1E insulin secretion, at 10 µM, stronger effect = higher value.
The nature of assay [3]: growth inhibition of GSK3B-pretreated HCT116 cells – cell-based, CellTiter-Glo, 0.2 to 20 µM (AID 1117336;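 active = compounds lowering colon cancer cell viability after pretreatment blocking the GSK3B kinase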). To be noted: HCT116 viability after GSK3B inhibitor, at 20 µM, stronger effect = higher value.
Assay [4] in a line: inhibition of endothelial tube formation, primary screen, imaging, VEGF stimulated, CD31 staining, tube area, NPC library (AID 1117340;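 active = compound that reduces growth-factor-driven endothelial tube area in a mixed cell culture, no cutoff stated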). To be noted: VEGF-stimulated ADSC/ECFC co-culture, at 10 µM, stronger effect = higher value.
The nature of assay [5]: GLP1 release stimulators, primary, NCI-H716, NPC library (AID 1117341;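 active = compound raises GLP1 secretion from the human gut endocrine cells, with no numeric limit stated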). The settings on record: NCI-H716 cells, at 10 µM, stronger effect = higher value.
Assay [6] can be described thus: HCT116 colon cancer cell growth inhibition, primary screen, CellTiter-Glo luminescence, NPC library (AID 1117342;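 active = compounds that lower survival of HCT116 colon cancer cells in the luminescence readout, no numeric limit stated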). The settings on record: at 20 µM (top of the series).
A short description of assay [7]: reduced SW480 viability measured with CellTiter-Glo, NPC library, primary (AID 1117343;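 active = compounds that lower viability of the colon cancer cells in the luminescence readout, with no numeric limit stated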). To be noted: CellTiter-Glo luminescence; at 20 µM (top of the series).
A short description of assay [8]: NPC library primary testing for decreased DLD-1 cell viability via CellTiter-Glo (AID 1117346;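 active = compounds that lower survival of DLD-1 colon cancer cells in the luminescence readout, no cutoff given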). To be noted: DLD-1 viability, CellTiter-Glo luminescence; at 20 µM (top of the series).
Assay [9] has as its target 6-phosphogluconate dehydrogenase, decarboxylating (Homo sapiens) (UniProt P52209). Nature of the assay: inhibition of human phosphogluconate dehydrogenase – biochemical, recombinant enzyme, NADPH absorbance, primary screen (AID 1159550;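 active = at least 20% inhibition of 6-phosphogluconate dehydrogenase activity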). The settings on record: recombinant 6PGD, NADPH absorbance 341 nm; at 10 µM; stronger effect = higher value.
The nature of assay [10]: EMT-state selective cytotoxicity in co-culture – imaging, PC-3E GFP, TEM4-18 mCherry, primary screen (AID 1345086;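 active = compounds killing one labelled cell type while sparing the other, by normalised counts and ratio limits, not self-fluorescent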;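 for all read-outs here: cells exposed to compound for 72 h before imaging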;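 for red/green cell ratio (normalised): normalised mesenchymal count divided by normalised epithelial count so high means epithelial killing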). The settings on record: PC-3E GFP / TEM4-18 mCherry co-culture, imaging cell counts, at 1 µM; for red/green cell ratio (normalised): actives lie on both sides, counts scaled to control wells, 1 = unselective.
Assay [11] is described as follows: MELAS cybrid and Rieske KO viability enhancers – cell-based, MELAS cybrids, Rieske KO mouse fibroblasts, CellTiter-Glo, primary screen (AID 1508586;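 active = mean z-score across replicates of 1.96 or higher in either the MELAS or the Rieske mutant cell line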;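 note: z relative to plate mean and SD of compound and empty wells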). To be noted: low glucose.
Assay [12] addresses NAD(+) hydrolase SARM1 (Homo sapiens) (UniProt Q6SZW1). The assay can be described thus: blocking NAD cleavage by SARM1 SAM-TIR – cell lysate, NAD-Glo luminescence (AID 1508614;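 active = compound whose remaining NAD level is above about 45 nM, limit read from the data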;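 note: higher remaining NAD means stronger inhibition of SARM1 NADase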). The settings on record: SAM-TIR HEK293T lysate NADase, at 1 µM, stronger effect = higher value.
In a further assay the test system is F380Y. The assay can be described thus: BK channel mutant inhibitors and activators – cell-based, U2OS BacMam, thallium flux, beta subunits, selectivity assay, profiling panel (AID 1259406).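 Note: initial slope of Thallos dye fluorescence rise after thallium is added; log ratio against the mean of 0.3% DMSO vehicle wells on the same plate.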 To be noted: U2OS BacMam BK variants, at 30 µM.
The next assay deals with F380Y/beta1. Described as above. To be noted: U2OS BacMam BK variants, at 30 µM.
For the next assay, the system named is F380Y/beta2Delta. Described as above. The settings on record: U2OS BacMam BK variants, at 30 µM.
In another assay the test system is F380Y/beta4. The assay is described as above. The settings on record: U2OS BacMam BK variants, at 30 µM.
Assay [13] addresses Calcium-activated potassium channel subunit alpha-1 (Homo sapiens) + Leucine-rich repeat-containing protein 26 (Homo sapiens) (UniProt Q12791+Q2I0M4). The assay is described as above. To be noted: U2OS BacMam BK variants, F380Y/Slo1WT/gamma1, at 30 µM.
Another assay has as its system R275C. Described as above. To be noted: U2OS BacMam BK variants, at 30 µM.
The nature of assay [14]: viability loss with induced miR-34 in A549 – imaging, A549 dox-inducible miR-34, nuclei and caspase counts, primary screen (AID 1347080;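 active = compounds whose cell count with miR-34 switched on is under 0.7 times the count with it off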). The settings on record: A549 miR-34 inducible, Hoechst nuclei count, 48 h.
[15] abbreviates: measured here: epithelial PC-3E GFP cell survival.
Where [16] appears, read: measured here: mesenchymal TEM4-18 mCherry cell survival.
Setting [17] is: MELAS cybrid survival, CellTiter-Glo 48 h, stronger effect = higher value.
Setting [18] is: Rieske KO mouse fibroblast survival, CellTiter-Glo 72 h.

Sequence of NAD(+) hydrolase SARM1 (Homo sapiens) (Q6SZW1 whole entry, looked up): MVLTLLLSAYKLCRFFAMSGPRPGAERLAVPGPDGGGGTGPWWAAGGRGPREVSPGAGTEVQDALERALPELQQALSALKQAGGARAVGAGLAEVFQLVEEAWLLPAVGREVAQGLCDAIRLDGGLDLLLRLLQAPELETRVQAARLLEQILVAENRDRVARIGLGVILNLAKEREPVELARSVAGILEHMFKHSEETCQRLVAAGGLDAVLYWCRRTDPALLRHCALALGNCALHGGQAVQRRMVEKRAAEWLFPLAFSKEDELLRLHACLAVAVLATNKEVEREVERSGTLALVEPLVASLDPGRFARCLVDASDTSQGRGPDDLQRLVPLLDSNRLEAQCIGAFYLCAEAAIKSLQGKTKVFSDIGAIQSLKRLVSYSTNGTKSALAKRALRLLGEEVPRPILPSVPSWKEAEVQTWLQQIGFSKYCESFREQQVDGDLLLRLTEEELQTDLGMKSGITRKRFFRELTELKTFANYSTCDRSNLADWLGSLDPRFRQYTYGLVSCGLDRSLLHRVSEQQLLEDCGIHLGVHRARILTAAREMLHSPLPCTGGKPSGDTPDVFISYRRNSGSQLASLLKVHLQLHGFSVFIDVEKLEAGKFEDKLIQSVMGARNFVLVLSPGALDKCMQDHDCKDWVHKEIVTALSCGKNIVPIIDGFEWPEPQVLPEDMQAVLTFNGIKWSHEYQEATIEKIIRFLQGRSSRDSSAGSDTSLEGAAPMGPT
Sequence of 6-phosphogluconate dehydrogenase, decarboxylating (Homo sapiens) (P52209 whole entry, looked up): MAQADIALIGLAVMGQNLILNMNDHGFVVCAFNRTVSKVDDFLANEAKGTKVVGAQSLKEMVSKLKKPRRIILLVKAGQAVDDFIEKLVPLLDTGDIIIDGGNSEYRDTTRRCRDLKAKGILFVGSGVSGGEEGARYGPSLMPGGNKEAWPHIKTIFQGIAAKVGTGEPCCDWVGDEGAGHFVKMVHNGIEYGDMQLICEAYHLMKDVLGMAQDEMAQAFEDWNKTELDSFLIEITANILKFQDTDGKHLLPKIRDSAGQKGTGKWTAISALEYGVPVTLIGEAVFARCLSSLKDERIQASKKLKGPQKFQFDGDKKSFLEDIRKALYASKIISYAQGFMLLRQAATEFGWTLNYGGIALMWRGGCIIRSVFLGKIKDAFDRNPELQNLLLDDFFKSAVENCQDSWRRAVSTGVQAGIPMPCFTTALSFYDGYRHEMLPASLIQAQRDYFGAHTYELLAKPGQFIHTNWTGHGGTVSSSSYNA
Sequence of Calcium-activated potassium channel subunit alpha-1 (Homo sapiens) + Leucine-rich repeat-containing protein 26 (Homo sapiens) (Q2I0M4 whole entry, looked up, one chain of several): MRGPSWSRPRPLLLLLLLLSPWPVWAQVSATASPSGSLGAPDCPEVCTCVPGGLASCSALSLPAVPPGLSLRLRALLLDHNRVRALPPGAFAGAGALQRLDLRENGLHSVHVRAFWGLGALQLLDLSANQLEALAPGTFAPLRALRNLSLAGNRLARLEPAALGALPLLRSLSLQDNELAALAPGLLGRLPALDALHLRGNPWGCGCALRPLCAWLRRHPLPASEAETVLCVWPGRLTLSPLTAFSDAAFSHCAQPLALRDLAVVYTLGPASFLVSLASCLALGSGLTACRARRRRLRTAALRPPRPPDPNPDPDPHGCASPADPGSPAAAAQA

On to `CCN(CC)CCCC(C)Nc1ccnc2cc(Cl)ccc12` (stereo not drawn), for which the nuclear beta-catenin stimulation was 1.4% (inactive) in assay [1] (at 10 µM) and -0.7% in assay [1] (stimulation, at 2 µM). Also, in assay [2], the insulin secretion stimulation is 11.2% (inactive). Further, in assay [3], the viability decrease is -10.8% (inactive). In addition, in [4], the tube area decrease is 23% (inactive). The GLP1 secretion stimulation in assay [5] is 6.3% (inactive). In addition, the inhibition of viability in assay [6] is 19.9% (inactive). The viability decrease (inhibition) in [7] was 31.4% (inactive); in assay [8], 5.6% (inactive). Further, the inhibition in assay [9] is 7.49% (inactive). Further, the red/green cell ratio (normalised) in [10] is 1.21 (inactive). The normalised cell number in assay [10] (setting [15]) is 0.99; in assay [10] (setting [16]), 1.2. The z-score in [11] (setting [17]) was 0.423 (inactive) and -0.395 (inactive); in [11] (setting [18]), 0.725 and -1.28. The remaining NAD in [12] is 10 nM (inactive).

`CN(C)C(=O)CNC(=O)Cc1ccccc1`: the nuclear beta-catenin stimulation is -0.3% (inactive) in assay [1] (at 10 µM) and 2.4% in [1] (stimulation, at 2 µM). Moreover, the insulin secretion stimulation in assay [2] is 2.5% (inactive). Further, the viability decrease in [3] is 4.9% (inactive). In addition, in [4], the tube area decrease was 7.1% (inactive). Also, in assay [5], the GLP1 secretion stimulation is -1.3% (inactive). The inhibition of viability in [6] is 7.5% (inactive). Further, the viability decrease (inhibition) is -4.5% (inactive) in [7] and -0.5% (inactive) in assay [8].

On to `CN(C)CCCN1c2ccccc2CCc2ccc(Cl)cc21`, for which the nuclear beta-catenin stimulation in assay [1] (at 10 µM) was 2.9% (inactive); in [1] (stimulation, at 2 µM), 2.5%. For the same compound, in [2], the insulin secretion stimulation was 5.4% (inactive). Further, in assay [3], the viability decrease is -53% (inactive). The tube area decrease in [4] is 23.1% (inactive). The GLP1 secretion stimulation in assay [5] was 13.3% (inactive). The inhibition of viability in assay [6] was 67.4% (active). The viability decrease (inhibition) is 61.1% (active) in assay [7] and 61.8% (active) in [8]. Further, the inhibition in assay [9] is 13.8% (inactive). Also, the red/green cell ratio (normalised) in [10] was 1.09 (inactive). The normalised cell number turned out to be 0.96 in assay [10] (setting [15]) and 1.05 in assay [10] (setting [16]). Further, the z-score in assay [11] (setting [17]) is -0.661 (inactive) and 0.117 (inactive); in assay [11] (setting [18]), -0.587 and 0.253. Besides, the remaining NAD in assay [12] was 10 nM (inactive). For the same compound, the log fold change Tl+ flux in the assay with F380Y is -0.0375 (inactive); in the assay on F380Y/beta1, -0.109 (inactive); in the assay with F380Y/beta2Delta, -0.0656 (inactive); in the assay with F380Y/beta4, 0.151 (active); in [13], -0.0105 (inactive); in the assay with R275C it was 0.0284 (inactive).

As to `CC(=O)CC(c1ccccc1)c1c(O)c2ccccc2oc1=O` (stereo not drawn), the nuclear beta-catenin stimulation in assay [1] (at 10 µM) is 3.2% (inactive); in assay [1] (stimulation, at 2 µM) it was 0.2%. Also, in assay [2], the insulin secretion stimulation was 0.2% (inactive). In assay [3], the viability decrease was -5.05% (inactive). The tube area decrease in assay [4] was -0.7% (inactive). Further, the GLP1 secretion stimulation in assay [5] is 3.5% (inactive). In assay [6], the inhibition of viability was -17.8% (inactive). In addition, the viability decrease (inhibition) was 32.5% (inactive) in [7] and 7% (inactive) in assay [8]. For the same compound, the inhibition in [9] was 6.78% (inactive). The red/green cell ratio (normalised) in assay [10] is 0.98 (inactive). Further, the normalised cell number in assay [10] (setting [15]) was determined as 1.05; in [10] (setting [16]) it was 1.02. The fold change in assay [14] (stronger effect = lower value, cell number ratio, induced over uninduced) was 0.928 (inactive) and 0.882 (inactive) and 0.918 (inactive); in assay [14] (measured here: relative caspase fold change +Dox/-Dox), 1.54 and 1.82 and 3.53. Further, the cell count in assay [14] (measured here: total cells with miR-34 induction, stronger effect = lower value) is 10300 and 5280 and 12200; in assay [14] (measured here: total cells without miR-34 induction), 11100 and 5980 and 13300. Also, the figures for the z-score in assay [11] (setting [17]) and in assay [11] (setting [18]) were -0.697 (inactive) and -0.222, respectively. The remaining NAD in [12] was 10 nM (inactive). The log fold change Tl+ flux was -0.00266 (inactive) with F380Y; -0.0341 (inactive) in the assay on F380Y/beta1; 0.0322 (inactive) with F380Y/beta2Delta; 0.0212 (inactive) in the assay on F380Y/beta4; -0.00524 (inactive) in assay [13]; 0.00879 (inactive) with R275C.
